Reference: PubChem BioAssay (EPA / NIEHS)
Records with an inconclusive call do not appear. A structure can be active in one record and inactive in another. The source made the active and inactive calls. The calls were made as follows, unless noted: active = hit-call score of the fitted dose curve at least 0.9, where 1 is the maximum; inconclusive = response in the unintended direction; inactive = score below 0.9.

Legend:
[1] = target: Cellular tumor antigen p53 (Homo sapiens) (UniProt P04637); test: TOX21_p53_BLA_p3_ratio: Tox21 HCT-116 p53 Agonism Beta-lactamase Assay, Ratio, Phase 3 (AID 2283596)
Procedure, shortened: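 Cells were seeded at 4000/well, rested 5 h at 37C, then dosed with DMSO compound solutions (217-fold dilution) for 16 h. CCF4-AM substrate was loaded for 2 h at room temperature, and the 460/530 nm emission ratio was fitted for gain of signal versus DMSO.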

[2] = target: Cellular tumor antigen p53 (Homo sapiens) (UniProt P04637); test: TOX21_p53_BLA_p5_ratio: Tox21 HCT-116 p53 Agonism Beta-lactamase Assay, Ratio, Phase 5 (AID 2283599)
Procedure, shortened: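 HCT-116 p53-bla cells (4000/well) plated 5 h, dosed with compound (217-fold DMSO dilution) for 16 h at 37 C; CCF4-AM substrate 2 h at room temperature. Activity is the 460/530 nm emission ratio (405 nm excitation), fitted in gain-of-signal direction versus DMSO.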

[3] = target: Cellular tumor antigen p53 (Homo sapiens) (UniProt P04637); test: TOX21_p53_BLA_p4_ratio: Tox21 HCT-116 p53 Agonism Beta-lactamase Assay, Ratio, Phase 4 (AID 2283601)
Procedure, shortened: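 HCT-116 p53 beta-lactamase reporter cells (4000/well) preincubated 5 h, then compound (217-fold dilution of DMSO stock) for 16 h at 37C. CCF4-AM substrate added 2 h at room temperature; 460/530 nm emission ratio fitted upward versus DMSO.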

[4] = Tanguay_ZF_120hpf_MORT_legacy: (Legacy) Oregon State University Tanguay Lab 120 Hour Post-fertilization zebrafish Assay for Mortality (AID 2283633)
Procedure, shortened: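 Dechorionated Tropical 5D wild-type zebrafish embryos, one per well from 6 hpf, static exposure in 0.64% DMSO at 28C until 120 hpf. Mortality scored as binary by brightfield microscopy at 24 and 120 hpf.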

[5] = Tanguay_ZF_120hpf_YSE_legacy: (Legacy) Oregon State University Tanguay Lab 120 Hour Post-fertilization zebrafish Assay for Yolk Sac Edema (AID 2283634)
Procedure, shortened: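 Dechorionated Tropical 5D wild-type zebrafish embryos were exposed statically, one per well, from 6 to 120 hpf at 28C in 0.64% DMSO. Yolk sac edema was scored present/absent by brightfield at 120 hpf, and dead embryos were excluded.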

[6] = Tanguay_ZF_120hpf_AXIS_legacy: (Legacy) Oregon State University Tanguay Lab 120 Hour Post-fertilization zebrafish Assay for Body Axis Malformation (AID 2283635)
Procedure, shortened: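 Dechorionated wild-type Tropical 5D zebrafish embryos, one per well, statically exposed from 6 hpf to 120 hpf at 28C in 0.64% DMSO final. Body axis malformation scored present/absent by brightfield microscopy at 120 hpf; dead embryos excluded.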

[7] = Tanguay_ZF_120hpf_EYE_legacy: (Legacy) Oregon State University Tanguay Lab 120 Hour Post-fertilization zebrafish Assay for Eye Malformation (AID 2283636);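 also: binary presence or absence of eye malformation scored by brightfield in 120 hpf larvae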
Procedure, shortened: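 5D wild-type embryos, pronase-dechorionated at 4 hpf; static exposure 6–120 hpf, 28C, dark; DMSO 0.64% final; 5uM trimethyltin chloride positive control. Binary eye-defect scoring at 120 hpf; dead embryos not scored.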

[8] = Tanguay_ZF_120hpf_JAW_legacy: (Legacy) Oregon State University Tanguay Lab 120 Hour Post-fertilization zebrafish Assay for Jaw Malformation (AID 2283638)
Procedure, shortened: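 Dechorionated Tropical 5D wild-type zebrafish embryos, one per well, exposed statically from 6 hpf to 120 hpf at 28C in 0.64% DMSO. Jaw malformation was scored by brightfield microscopy as present or absent. It was not scored in dead embryos.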

[9] = Tanguay_ZF_120hpf_PE_legacy: (Legacy) Oregon State University Tanguay Lab 120 Hour Post-fertilization zebrafish Assay for Pericardial Edema (AID 2283640)
Procedure, shortened: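 Tropical 5D wild-type zebrafish embryos were statically exposed until 120 hpf at 28C, with 0.64% DMSO final. Pericardial edema was scored by brightfield as present or absent; endpoints were not scored in dead embryos.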

[10] = Tanguay_ZF_120hpf_SOMI_legacy: (Legacy) Oregon State University Tanguay Lab 120 Hour Post-fertilization zebrafish Assay for Somite Malformation (AID 2283647)
Procedure, shortened: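 Dechorionated Tropical 5D wild-type zebrafish embryos, one per well from 6 hpf, statically exposed at 28C to 120 hpf in 0.64% DMSO; somite malformation scored present/absent by brightfield; trimethyltin 5 uM positive control; dead embryos not scored.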

[11] = Tanguay_ZF_120hpf_PIG_legacy: (Legacy) Oregon State University Tanguay Lab 120 Hour Post-fertilization zebrafish Assay for Pigmentation Malformation (AID 2283650)
Procedure, shortened: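 Brightfield scoring of pigmentation malformation at 120 hpf, recorded as binary present/absent per larva. Exposure: dechorionated 5D wild-type embryos, one per well, static from 6 hpf at 28C, final DMSO 0.64% (vol/vol). Dead embryos not scored.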

[12] = TOX21_p53_BLA_p4_viability: Viability Assessment in the Tox21 HCT-116 p53 Agonism Beta-lactamase Assay, Phase 4 (AID 2283597);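 also: hits lower the luminescence signal meaning cytotoxicity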
Procedure, shortened: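 4000 HCT116 cells per well; 5 h attachment; compounds from DMSO, 217-fold dilution; 16 h at 37C. Then CCF4-AM, 2 h RT, followed by CellTiter-Glo, 30 min RT, luminescence. Decrease = cytotoxicity.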

[13] = Tanguay_ZF_120hpf_SNOU_legacy: (Legacy) Oregon State University Tanguay Lab 120 Hour Post-fertilization zebrafish Assay for Snout Malformation (AID 2283637)
Procedure, shortened: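 Binary brightfield scoring of snout malformation at 120 hpf. Dechorionated 5D wild-type embryos, one per well, static exposure from 6 hpf at 28C, sealed and dark; final DMSO 0.64% (vol/vol), DMSO as baseline; 5uM trimethyltin chloride positive control.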

[14] = Tanguay_ZF_120hpf_OTIC_legacy: (Legacy) Oregon State University Tanguay Lab 120 Hour Post-fertilization zebrafish Assay for Otic Vesicle Malformation (AID 2283639)
Procedure, shortened: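 Binary scoring of otic vesicle defects at 120 hpf in zebrafish (Tropical 5D) held under static exposure at 28C, sealed and shaded, with final DMSO 0.64%. Embryos dying by 24 or 120 hpf excluded; fitted positively against DMSO.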

[15] = Tanguay_ZF_120hpf_CFIN_legacy: (Legacy) Oregon State University Tanguay Lab 120 Hour Post-fertilization zebrafish Assay for Caudal Fin Malformation (AID 2283649)
Procedure, shortened: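 Dechorionated Tropical 5D wild-type embryos, one per well from 6 hpf, static exposure to 120 hpf at 28C in 0.64% DMSO. Caudal fin malformation scored by brightfield as present/absent; not scored in dead embryos.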

[16] = Tanguay_ZF_120hpf_CIRC_legacy: (Legacy) Oregon State University Tanguay Lab 120 Hour Post-fertilization zebrafish Assay for Circulatory Malformation (AID 2283651)
Procedure, shortened: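 Binary circulatory malformation call at 120 hpf by brightfield imaging of zebrafish larvae; chorion removed at 4 hpf, static exposure from 6 hpf in sealed dark plates at 28C, final DMSO 0.64%; non-mortality endpoints skipped if embryo died.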

[17] = TOX21_p53_BLA_p5_viability: Viability Assessment in the Tox21 HCT-116 p53 Agonism Beta-lactamase Assay, Phase 5 (AID 2283600)
Procedure, shortened: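 Decreased CellTiter-Glo luminescence denotes lost viability. Exposure: 16 h at 37C, 5% CO2, with compounds from DMSO stocks diluted 217-fold in wells of 4000 cells.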

[18] = Tanguay_ZF_120hpf_BRAI_legacy: (Legacy) Oregon State University Tanguay Lab 120 Hour Post-fertilization zebrafish Assay for Brain Malformation (AID 2283641)
Procedure, shortened: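 Tropical 5D wild-type zebrafish embryos exposed statically until 120 hpf at 28C, 0.64% DMSO final, sealed and dark. Brain malformation scored present/absent by brightfield at 120 hpf; dead embryos excluded. Trimethyltin chloride 5uM positive control.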

[19] = Tanguay_ZF_120hpf_PFIN_legacy: (Legacy) Oregon State University Tanguay Lab 120 Hour Post-fertilization zebrafish Assay for Pectoral Fin Malformation (AID 2283648);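 also: each larva judged yes or no for fin defect by brightfield with dead larvae skipped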
Procedure, shortened: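 Binary pectoral fin malformation call at 120 hpf by brightfield microscopy; 5D wild-type zebrafish, chorion removed at 4 hpf, one embryo per well from 6 hpf, static exposure at 28C; DMSO (0.64% final) as baseline.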

[20] = read-out: solute carrier (SLC22A6), SLC22A6 (gene 9356); test: LTEA_HepaRG_SLC22A6: Life Technologies and Expression Analysis (LTEA) Assay for solute carrier (SLC22A6) using HepaRG (AID 2283653; active = hit-call score of the fitted dose curve at least 0.9, where 1 is the maximum; inactive = score below 0.9); conditions: mRNA level, 48 h; actives raise or lower the signal
Procedure, shortened: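 Differentiated HepaRG cells exposed 48 h in serum-free induction medium to 8 half-log concentrations, top 100 uM, in 0.5% DMSO; SLC22A6 mRNA by Fluidigm qRT-PCR normalized to ACTB, GAPDH, POLR2A, fitted bidirectionally versus DMSO.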

Measured: AC50

Sequence of Cellular tumor antigen p53 (Homo sapiens) (P04637 whole entry, looked up): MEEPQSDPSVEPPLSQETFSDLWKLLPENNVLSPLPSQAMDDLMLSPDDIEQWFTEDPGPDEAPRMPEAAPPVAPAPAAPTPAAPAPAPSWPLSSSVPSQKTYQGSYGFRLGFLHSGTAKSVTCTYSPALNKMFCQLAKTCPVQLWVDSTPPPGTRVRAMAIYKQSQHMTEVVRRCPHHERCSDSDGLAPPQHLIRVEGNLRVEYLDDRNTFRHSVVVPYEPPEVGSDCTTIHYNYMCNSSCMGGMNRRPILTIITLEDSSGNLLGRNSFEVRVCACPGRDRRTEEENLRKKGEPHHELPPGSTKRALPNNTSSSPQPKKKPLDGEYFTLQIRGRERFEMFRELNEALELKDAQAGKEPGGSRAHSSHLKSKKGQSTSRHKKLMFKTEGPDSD

Clc1ccc(C(Cl)(Cl)Cl)cc1
inactive: [1] | [2] | [3] | [4] | [5] | [6] | [7] | [8] | [9] | [10] | [11]

O=C(NC(=O)c1cc(F)c(F)cc1Cl)Nc1cc(F)ccc1N1CCC(C(=O)O)CC1
inactive: [1] | [12] | [3] | [4] | [5] | [6] | [7] | [13] | [8] | [14] | [9] | [10] | [15] | [11] | [16]

CCC(=O)O[C@H]1CC[C@H]2[C@@H]3CCC4=CC(=O)CC[C@]4(C)[C@H]3CC[C@]12C
inactive: [1] | [2] | [17] | [4] | [5] | [6] | [7] | [13] | [8] | [14] | [9] | [18] | [10] | [19] | [11] | [16]

CCCN(CCC)N=O
inactive: [1] | [12] | [2] | [3] | [4] | [5] | [6] | [7] | [13] | [8] | [9] | [10] | [11] | [16]

C=CC(N)=O
inactive: [1] | [2] | [17] | [3] | [4] | [5] | [6] | [7] | [13] | [8] | [14] | [9] | [10] | [11] | [16]

O=C(O)C(F)(F)C(F)(F)C(F)(F)C(F)(F)C(F)(F)C(F)(F)C(F)(F)C(F)(F)C(F)(F)F
inactive: [1] | [12] | [2] | [17] | [3] | [4] | [5] | [6] | [13] | [8] | [14] | [10] | [11] | [16] | [20]

COc1ccc(O)c(C(C)(C)C)c1
inactive: [1] | [12] | [2] | [3] | [4] | [5] | [6] | [7] | [13] | [8] | [9] | [10] | [19] | [11]
active: [3] 86.1 µM

CCCCCCOC(=O)c1ccccc1C(=O)OCCCCCC
inactive: [2] | [17] | [3] | [4] | [5] | [7] | [13] | [8] | [9] | [10] | [11] | [16]
